Sampled rows, rich in hits. Any-hit rate of the full collection: about 7.1%.
SW480 rerep = A quantitative high throughput screen for small molecules that induce DNA re-replication in SW480 colon adenocarcinoma cells | SW480 DNA re-replication, Hoechst DNA content imaging, 48 h | Potency, µM (series often up to 46.1 µM), hits mostly activators | hit rate 1.8% among 340,000 | AID 624297, 2012; note: nearly all actives have a fitted effect of over 55% in size
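Per well, 250 cells were exposed to pinned compound for 48 hr. Nuclear DNA was visualised with Hoechst (40 min, 37 C) and total object intensity recorded by fluorescence scanning.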
ELG1 DNA repair = qHTS screen for small molecules that inhibit ELG1-dependent DNA repair in human embryonic kidney (HEK293T) cells expressing luciferase-tagged ELG1; Potency, µM (highest dose often 46.1 µM), actives largely listed as inhibitors; AID 504467, 2011; HEK293T ELG1-luciferase reporter, luminescence, 16 h; DNA damage induced by 5-fluorouridine; hit rate 2.3% among 330,000; note: nearly all actives have a fitted effect of over 55% in size
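HEK293T cells expressing luciferase-tagged ELG1 (2,000/well) received 5-Fluorouridine plus compound or DMSO for 16 hr at 37 °C. Luciferase was read by ONE-Glo luminescence after 30 min at room temperature.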
ELG1 genotox = qHTS screen for small molecules that induce genotoxicity in human embryonic kidney (HEK293T) cells expressing luciferase-tagged ELG1; hit rate 1.3% among 330,000; HEK293T ELG1-luciferase reporter, luminescence, 16 h; Potency, µM (series often up to 46 µM), hits mostly activators; note: nearly all actives have a fitted effect of over 60% in size
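Screening used a luciferase reporter fused to human ELG1 in HEK293T cells. Luminescence was read on a CCD plate imager after 16 hr exposure and 30 min ONE-Glo incubation.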
A-T KAP1 phos = qHTS Assay for Identifying a Potential Treatment of Ataxia-Telangiectasia. AID 485349, 2010. F2112 A-T fibroblasts, KAP-1 phosphorylation AlphaLISA; neocarzinostatin DNA damage 30 min before lysis. hit rate 0.19% among 320,000. Potency, µM (series often up to 57.5 µM), most hits filed as activators; note: nearly all actives have a fitted effect of over 45% in size
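hTERT-immortalized A-T patient fibroblasts (F2112), 500 cells/well in OPTI-MEM, 1% FBS, got compounds for 60 min, then NCS for 30 min at 37C. Lysates were then assayed for phospho-KAP-1 by AlphaLISA (anti-pKAP1 donor, anti-KAP1 acceptor beads), 6 hr at 25C.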
MCF10A rerep = A quantitative high throughput screen for small molecules that induce DNA re-replication in MCF 10a normal breast cells | MCF 10A DNA re-replication, Hoechst nuclear intensity, 48 h | Potency, µM (titrated, usually from 46.1 µM), usual class: activators | hit rate 2.9% among 350,000 | AID 624296, 2012; note: nearly all actives have a fitted effect of over 50% in size
p53 reactivation = qHTS assay for re-activators of p53 using a Luc reporter; H1299 p53-A138V BP100-luciferase reporter, luminescence, 24 h; Potency, µM (top dose mostly 92.2 µM), usual class: activators; hit rate 0.063% among 320,000; AID 504706, 2011; note: nearly all actives have a fitted effect of over 45% in size
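p53-null H1299 cells stably carrying temperature-sensitive p53-A138V and a BP100-luciferase reporter were pinned with compounds (4-point, 1:5 series) and held 24 hrs at 37 deg C. Luminescence was read 10 min after detection reagent.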
A number is an active result; i = inactive; ? = inconclusive; nt = not tested or not shown. Calls come from the whole dose curve; as a rule, active = well fitted curve in the direction sought with a large enough effect; inconclusive = small, poorly fitted or top-dose-only effect, or another doubt; inactive = no such curve, though single readings can be large; an effect the other way counts as inactive or inconclusive.

SMILES	SW480 rerep	ELG1 DNA repair	ELG1 genotox	A-T KAP1 phos	MCF10A rerep	p53 reactivation
CCOC(=O)c1sc(Nc2nc(OC)cc(OC)n2)nc1C	i	26µM	i	i	i	i
Cc1c(C(=O)Nc2nnc(C(F)(F)F)s2)oc2ccccc12	i	i	i	i	?	i
Cc1ccc(NC(=O)COc2ccccc2C(=O)NCCN(C)C)cc1	nt	?	i	i	nt	i
Nc1nnnn1/N=C/C(Br)=C/c1ccccc1	2.8µM	?	?	i	2.6µM	i
CCCc1cc(=O)n(-c2nc3ccccc3s2)[nH]1	i	21µM	i	i	i	i
O=C1N[C@@H](Cc2ccccc2)COC(=O)[C@H](Cc2ccc(F)cc2)C/C=C\C[C@@H]1CC(=O)N(CCO)Cc1ccccc1	i	20.6µM	i	i	i	i
CN(C)S(=O)(=O)c1cccc(C(=O)Nc2n[nH]c(C(F)(F)F)n2)c1	i	i	i	i	i	i
CC(CN1CCCC1)OC(=O)C(c1ccccc1)c1ccccc1 (configuration not stated)	?	i	i	i	0.581µM	i
Cc1cc(C(=O)OCC(=O)N(C)c2ccccc2)c(C)o1	i	i	i	i	i	i
NC(=S)NN=C1CCSCC1	i	nt	nt	nt	i	nt
C=C(C)COc1ccc(-c2[nH]ncc2-c2ccc(Br)cc2)c(O)c1	21µM	?	i	i	9.2µM	i
O=P(C1=C(N2CCOCC2)/C(=C\c2ccccc2)CC1)(N1CCOCC1)N1CCOCC1	i	i	i	i	i	i
COc1cc(CCC(=O)Nc2ccc(C)c(S(=O)(=O)N(C)C)c2)cc(OC)c1OC	i	9.2µM	i	i	i	i
CCOCCCNC(=S)N1CCC(NC(=O)C23CC4CC(CC(C4)C2)C3)CC1	i	i	i	i	i	i
CC1=CN2C(=N)/C(=C\c3cn(CCCOc4ccccc4)c4ccccc34)C(=O)N=C2S1	nt	?	?	i	3.66µM	i
COc1cc2ccccc2cc1C(=O)N1CCc2ccccc21	?	?	i	i	16.4µM	i
CC(=O)N1CCN(S(=O)(=O)c2cccc(C(=O)OCc3cccc(F)c3)c2)CC1	i	i	i	i	i	i
COc1ccc(-c2ccc3c(c2)S(=O)(=O)c2cccc(C(=O)NCc4cccc(OC(F)(F)F)c4)c2C3=O)cc1OC	i	?	i	i	1.8µM	i
Cc1ccc(NC(=O)c2cc(N3C(=O)C=CC3=O)ccc2N2CCOCC2)cc1	?	i	i	i	13µM	i
COc1ccc(S(=O)(=O)N(C)CC(=O)Nc2ccc3c(c2)OCO3)cc1	i	?	i	i	i	i
O=C(Nc1nc2ccccc2[nH]1)NC1CCCCC1	i	?	2.6µM	i	i	i
COc1cc(C(=O)N2CCN(c3ncnc4sc(C)c(C)c34)CC2)cc(OC)c1OC	i	6.5µM	i	i	i	i
O=C(Nc1ccccc1)Nc1ccc(Cl)nc1Cl	?	nt	nt	nt	i	nt
O=C(COC(=O)CNC(=O)c1ccc(Cl)c([N+](=O)[O-])c1)NNC(=O)c1ccccc1F	i	i	i	i	i	i
CSCCC(NC(=O)c1ccco1)C(=O)N(C)CC(=O)Nc1ccccc1Br (configuration not stated)	i	i	i	i	i	i
COc1cc(/C=N/NC(N)=S)ccc1OCC(=O)Nc1ccc(C)c(C)c1	?	nt	nt	nt	15µM	nt
O=C(COc1ccccc1)N/N=C/c1ccc2c(c1)OCO2	?	i	i	i	?	i

Source: PubChem BioAssay
